Bioassay records as filed in PubChem BioAssay.
HCV inh – HCV inhibition. Huh7.5.1 HCVcc-Cre infection, luciferase reporter, 44 h. Potency, µM (doses to about 41.8 µM), inactives show at the top dose activity change, negative = inhibition, most hits filed as inhibitors. 340,000 compounds, 3.4% hits; active = well fitted inhibition curve with a large enough effect; inconclusive = small, poorly fitted or top-dose-only effect, or another doubt; inactive = no such curve, though single readings can be large or run the other way; note: potency is the fitted concentration of half-maximal effect
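A cell-based infection assay in which seeded cells (1,000 per well) receive test compound after 4 h, are inoculated with HCVcc-Cre at approximately 0.5 moi, and are incubated 44 h before luminescence detection.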
Lassa entry inh – inhibitors of Lassa virus binding or cell entry | 300,000 compounds, 1.2% hits | AID 540256 | Lassa virus pseudotype entry inhibition, cell reporter | Potency, µM (doses to about 37.9 µM), for the others: at the highest dose activity change, negative = inhibition, actives largely listed as inhibitors; calls by dose curve; tested in HEK293 cells; note: potency is the fitted concentration of half-maximal effect; nearly all actives have a fitted effect of over 50% in size
Vaccinia Venus – vaccinia inhibition (Venus reporter). Vaccinia virus Venus reporter expression, fluorescence. Potency, µM (titrated, usually from 36.5 µM), inactives show at the top dose activity change, negative = inhibition, actives largely listed as inhibitors. AID 720580. 330,000 compounds, 0.46% hits; calls by dose curve; tested in A549 cells; note: potency is the fitted concentration of half-maximal effect; nearly all actives have a fitted effect of over 30% in size
Marburg entry inh – Marburg virus entry inhibition; Potency, µM (top dose mostly 37.8 µM), for the others: at the highest dose activity change, negative = inhibition, hits mostly inhibitors; Marburg virus pseudotyped entry inhibition, cell reporter; 300,000 compounds, 1.8% hits; AID 540276; calls by dose curve; tested in HEK293 cells; note: potency is the fitted concentration of half-maximal effect
VACV mCherry inh – vaccinia inhibition (mCherry reporter) | Vaccinia virus mCherry reporter infection, fluorescence | Potency, µM (highest dose often 36.5 µM), for inactives: at the highest dose activity change, negative = inhibition, hits mostly inhibitors | 310,000 compounds, 0.63% hits | AID 720579; calls by dose curve; tested in A549 cells; note: potency is the fitted concentration of half-maximal effect; nearly all actives have a fitted effect of over 35% in size
HCMV antiviral – blocks human cytomegalovirus replication; AID 1259415; HFF cells, HCMV-luciferase reporter, 72 h; hits give low values; activity change, negative = inhibition, % at 57.5 µM; 410,000 compounds, 4.5% hits; in the data active = activity change below about -60%; inconclusive = no clear call, values can overlap the other calls; inactive = above about -39%
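Screen run at 2 compound doses on HFFs infected with reporter HCMV, MOI 1 PFU/cell. Luciferase activity from cell lysates at 72 h post infection gave inhibition relative to buffer-only and Salinomycin wells.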
Active calls of the source: *; i = inactive; ? = inconclusive; nt = not tested or not shown; + = active, no number; [ ] = dose if it differs, or a comment. An excerpt weighted towards active compounds, which were near 7.8% of everything screened. % is set by controls: 0 for no effect and ±100 for the full control effect.

SMILES | HCV inh | Lassa entry inh | Vaccinia Venus | Marburg entry inh | VACV mCherry inh | HCMV antiviral
Cc1ccc(CNC(=O)c2ccc(N3CCCC3=O)cc2)cc1 | -11% | -1% | nt | 8% | nt | -18
Cc1cc(C)c2sc(N(CCCN(C)C)C(=O)c3ccc(S(=O)(=O)N(C)C4CCCCC4)cc3)nc2c1 | 10µM* | ? | 13µM* | ? | 14µM* | -5
Cc1nn(Cc2ccc(Cl)cc2Cl)c(C)c1NC(=O)C1C2CCC(O2)C1C(=O)O (stereo not given) | ? | 5% | -27% | -24%[46.1 µM] | ? | -64*
CN(C)c1cc[n+](CC(=O)Nc2ccc(OC(F)F)cc2)cc1 | -8% | -16%[46.1 µM] | -25% | ? | -14% | -65*
CC1=C(C(=O)Nc2cccnc2)C(c2ccccc2)n2nc(-c3ccc(O)cc3)nc2N1 (stereo not given) | nt | 6%[46.1 µM] | -11% | 1%[46.1 µM] | 5% | 26
CC1CCC(NC(=O)C2(C)CCC(=O)N2Cc2cccnc2)CC1 (stereo not given) | 4% | nt | -5% | nt | -13% | 28
Cc1cc(/C=N\NC(=O)c2cccs2)c(C)n1-c1ccc2ncccc2c1 | ? | 10µM* | ? | ? | nt | 38
COc1ccc(-c2noc(-c3cc(C(C)C)[nH]n3)n2)cc1 | nt | ? | -8%[7.34 µM] | nt | -9%[7.34 µM] | -8
COc1ccc(CN2CCN(Cc3ccccc3C(F)(F)F)CC2)c(OC)c1 | -17% | ? | -5% | 11µM* | -9% | ?
COc1ccc(C(=O)N(Cc2cc3cccc(C)c3nc2N(C)C)CC2CCCO2)cc1 (stereo not given) | nt | nt | 11% | nt | -11% | nt
O=c1[nH]c(O)c(N=Nc2ccc(S(=O)(=O)N3CCOCC3)cc2)c(=O)[nH]1 | 3% | -3%[46.1 µM] | -3% | 8%[46.1 µM] | i | ?
COc1ccc(NC(=O)CCOc2ccccc2C)cc1S(=O)(=O)N1CCCCC1 | 11µM* | ? | -9% | ? | -16% | ?
COC(=O)c1cccc(C(=O)N2CCc3c(C(=O)OC)c(OCc4ccccn4)cc(=O)n3CC2)c1 | nt | nt | 5% | nt | -6% | nt
CCN1C/C(=C/c2ccc(N3CCOCC3)cc2)C(=O)/C(=C/c2ccc(N3CCOCC3)cc2)C1 | ? | ? | 56% | ? | 11µM* | -102*
NC(=S)N1OC[C@@H]2COc3ccc4ccccc4c3[C@@H]21 | ? | 5% | ? | ? | ? | -67*
COc1ccc(S(=O)(=O)Nc2cccc(-c3ccc(N4CCCC4)nn3)c2)c(OC)c1 | nt | -6%[46.1 µM] | -28% | nt | -28% | -5
CN(C)C(=O)Oc1ccc2oc(=O)cc(-c3cc4ccccc4o3)c2c1 | 11µM* | nt | nt | nt | nt | -20
COc1ccccc1NS(=O)(=O)c1cc(NC(=O)Cc2n[nH]c(=O)c3ccccc23)ccc1Cl | 3.2µM* | ? | -14% | ? | -8% | 16
COc1ccc2c(c1)OC[C@H]1[C@H]2N2C(=O)CN(Cc3ccc(Cl)cc3)C(=O)[C@@]2(C)[C@H]1c1ccccc1 | 11µM* | nt | -26% | nt | ? | 4
CCOc1ccc(NC(=O)CCc2c(C)nc3nc(-c4cc(OC)cc(OC)c4)nn3c2C)cc1 | nt | 3%[46.1 µM] | -9% | 0%[46.1 µM] | -9% | 10
O=C(NCc1ccccn1)c1ccccc1OCc1ccc(F)cc1 | -15% | -4%[46.1 µM] | -9% | -22% | i | 1
Cc1cc2n(n1)C(c1c[nH]c3ccccc13)Nc1ccccc1-2 (stereo not given) | 4µM* | 19% | -23% | ? | ? | nt
CCCCOc1ccc(/C=C/C(=O)NC2=Nc3ccccc3NC(C)=C2C(=O)OCC)cc1OC | ? | 1%[46.1 µM] | -12% | 6.3µM* | i | 70
Cc1ccc(Nc2ccc3cc(S(=O)(=O)N4CCC(C)CC4)ccc3n2)c(Cl)c1 | nt | -21%[46.1 µM] | -18% | nt | -7% | -12
COc1ccccc1N1CC(O)=C(c2nc3ccccc3c(=O)[nH]2)C1=N | ? | -12% | ? | -1% | 5.6µM* | -9
SMILES | HCV inh | Lassa entry inh | Vaccinia Venus | Marburg entry inh | VACV mCherry inh | HCMV antiviral
CCOc1ccccc1NC(=O)COc1coc(CN2CCCc3ccccc32)cc1=O | 13µM* | -16% | -22% | ? | ? | -5
O=C(CNC(=O)c1ccccc1Br)N/N=C/c1cc(Br)ccc1O | ? | nt | nt | nt | nt | 33
CCN(C(=O)c1cnc(NC(C)C)cc1C(F)(F)F)c1ccc(Cl)cc1Cl | 10µM* | ? | 0%[7.34 µM] | ? | -12%[7.34 µM] | -9
COc1ccc(C2C(C(=O)N3CCCCC3)CCC(=O)N2c2cc(OC)c(OC)c(OC)c2)cc1 (stereo not given) | 2% | 7.3µM* | nt | 11% | nt | nt
COc1cc(/C=C/C(=O)Nc2ccc(C)cc2)cc(OC)c1OC | ? | ? | -20% | 3% | -33% | -38
CCOCCn1ccc2c(OCC(=O)NCc3ccc(F)cc3)cccc2c1=O | nt | ? | 0% | nt | -5% | 18
O=C(O)CCc1ccc2ccccc2c1 | nt | nt | -4% | nt | -14% | nt
Cc1cccc(-c2nc3nc(C)cc(NCc4ccccc4Cl)n3n2)c1 | nt | 0%[46.1 µM] | 21% | nt | -18% | -20
N#Cc1c(C(F)(F)F)cc(-c2cccs2)nc1SCc1ccccc1F | nt | 7%[46.1 µM] | -2% | 2%[46.1 µM] | -12% | -7
N#CCSc1nc2c(sc(=S)n2Cc2ccco2)c(=O)n1-c1ccc(F)cc1 | ? | -10% | nt | ? | nt | -107*
O=C(CSc1nc2c([nH]c3ccccc32)c(=O)n1-c1ccc(Cl)cc1)NCc1ccccc1 | nt | -6%[46.1 µM] | -7% | nt | -14% | -9
COc1cccc2sc(Nc3nnc(-c4cccs4)o3)nc12 | ? | ? | ? | ? | ? | -86*
COC(=O)c1cc(NC(=O)CN(c2cccc(OC)c2)S(=O)(=O)c2ccccc2)ccc1Cl | ? | 10µM* | ? | 16µM* | ? | ?
O=C(Nc1ccc(F)cc1F)c1ccc2nc(N3CCOCC3)sc2c1 | 13µM* | nt | -7% | nt | i | -19
O=C1c2ccccc2C(=O)c2c1ccc1c(=O)n(-c3ccccc3)[nH]c21 | ? | 8% | -2% | -18% | -11% | -65*
CC(C)c1nc(N2CCN(C(=O)c3ccco3)CC2)c2c3c(sc2n1)CCCC3 | 22µM* | ? | -30% | 18µM* | -13% | -9
O=C(O)C1CCCN1S(=O)(=O)c1ccc(F)cc1 (stereo not given) | 5% | nt | nt | nt | nt | nt
Cc1ccc(Cl)cc1N1CCN(C(=O)c2noc3c2CCCC3)CC1 | nt | -12%[46.1 µM] | -16% | nt | i | 48
CCn1c(COc2ccc(Cl)cc2)nnc1SCc1nc2ccccc2[nH]1 | ? | 0% | nt | ? | nt | ?
Cc1ncc2c(c1CNC(=O)c1cncs1)CCN(C(=O)c1cccc(-c3cccc(F)c3)c1)C2 | nt | nt | 0% | nt | i | nt
Cc1nc2c(c(=O)c3ccccc3n2C)c(=O)n1C1CCCCCC1 | ? | 15% | -14% | ? | -16% | -17
CC(C)COc1cccc(C(=O)Nc2ccc(N3CCOCC3)cc2N2CCOCC2)c1 | 7.9µM* | -11% | -10% | ? | -13% | ?
COc1ccc(OCC(=O)Nc2cc(-c3cccc(Cl)c3)nn2-c2ccccc2)cc1 | nt | 14%[46.1 µM] | -28% | nt | ? | 14
Cc1cc(C(C)(C)C)oc1C(=O)N(CC(=O)NC1CCCC1)c1ccc(F)cc1 | ? | ? | -22% | -26% | -2% | -38
CN(C)c1cc(O)c(C(=S)Nc2ccccc2)c(N(C)C)c1 | 11µM* | 10% | -4% | ? | -5% | 40
